From PubChem BioAssay (EPA / NIEHS)
Where “and” joins values, the source holds several entries; their conditions need not be identical. Equal entries are not always repeated. The source holds several records for some structures; these can differ, active in one and inactive in another. Calls of active or inactive are those of the source. Rule for the calls: active = hit-call score of the fitted dose curve at least 0.9, where 1 is the maximum; inactive = score below 0.9.

What was measured:
[1] = read-out: Macrophage colony-stimulating factor (MCSF), CSF1 (gene 1435); assay: BSK_hDFCGF_MCSF: BioMAP Diversity Plus: hDFCGF Assay for Macrophage colony-stimulating factor (MCSF) Biomarker Activity (AID 2283060); settings: primary human foreskin fibroblasts; actives raise or lower the signal
Outline: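 M-CSF levels read by ELISA at 24 h post-dosing in human skin fibroblasts. Parallel cultures stained with SRB assessed cytotoxicity at the same time point; response fitted in both directions against the DMSO baseline.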

[2] = BSK_hDFCGF_SRB: Viability Assessment in the BioMAP Diversity Plus: hDFCGF Assay (AID 2283061); settings: primary human foreskin fibroblasts;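 note: cells exposed to compound for 24 h before the read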
Outline: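 Viability was read as total protein: after 10% TCA fixation, wells were stained with 0.1% sulforhodamine B and read at 560 nm. Primary human foreskin fibroblasts were dosed for 24 h, with bidirectional fitting versus DMSO.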

[3] = read-out: TIMP metallopeptidase inhibitor 1 (TIMP1), TIMP1 (gene 7076); assay: BSK_hDFCGF_TIMP1: BioMAP Diversity Plus: hDFCGF Assay for TIMP metallopeptidase inhibitor 1 (TIMP1) Biomarker Activity (AID 2283062); settings: primary human foreskin fibroblasts; actives raise or lower the signal
Outline: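 TIMP-1 measured by ELISA 24 h after chemical dosing of primary human skin fibroblasts, with gain or loss fitted relative to DMSO. Parallel SRB staining (560 nm) monitored overt cytotoxicity.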

[4] = read-out: Monokine induced gamma interferon (MIG), CXCL9 (gene 4283); assay: BSK_hDFCGF_MIG: BioMAP Diversity Plus: hDFCGF Assay for Monokine induced gamma interferon (MIG) Biomarker Activity (AID 2283063); settings: primary human foreskin fibroblasts; actives raise or lower the signal
Outline: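 Human primary foreskin fibroblasts in the hDFCGF system, exposed to test chemical for 24 h; MIG measured by ELISA. Bidirectional curve fitting against DMSO negative control as activity baseline.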

[5] = read-out: Matrix Metallopeptidase 1 (MMP1), MMP1 (gene 4312); assay: BSK_hDFCGF_MMP1: BioMAP Diversity Plus: hDFCGF Assay for Matrix Metallopeptidase 1 (MMP1) Biomarker Activity (AID 2283064); settings: primary human foreskin fibroblasts; actives raise or lower the signal
Outline: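 ELISA read-out of MMP1 from human foreskin fibroblasts (primary skin cells), 24 h post-dose. Gain or loss of signal was fitted bidirectionally versus DMSO negative control; cytotoxicity was checked by SRB in parallel cultures.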

[6] = read-out: Vascular cell adhesion molecule 1 (VCAM1), VCAM1 (gene 7412); assay: BSK_hDFCGF_VCAM1: BioMAP Diversity Plus: hDFCGF Assay for Vascular cell adhesion molecule 1 (VCAM1) Biomarker Activity (AID 2283065); settings: primary human foreskin fibroblasts; actives raise or lower the signal;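 for AC50: VCAM-1 protein level quantified by ELISA after 24 h chemical exposure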
Outline: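 ELISA readout of VCAM-1 on human dermal fibroblast primary cultures, 24 h after chemical exposure. Gain or loss of signal fitted in both directions against DMSO baseline.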

[7] = read-out: Plasminogen activator inhibitor-1 (PAI1), SERPINE1 (gene 5054); assay: BSK_hDFCGF_PAI1: BioMAP Diversity Plus: hDFCGF Assay for Plasminogen activator inhibitor-1 (PAI1) Biomarker Activity (AID 2283066); settings: primary human foreskin fibroblasts; actives raise or lower the signal
Outline: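 PAI-1 levels in human dermal foreskin fibroblasts were quantified by ELISA 24 h after dosing, with gain or loss analysed against DMSO. Overt cytotoxicity was checked by sulforhodamine B total-protein staining in parallel cultures.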

[8] = read-out: Intercellular Adhesion Molecule 1 (ICAM1), ICAM1 (gene 3383); assay: BSK_KF3CT_ICAM1: BioMAP Diversity Plus: KF3CT Assay for Intercellular Adhesion Molecule 1 (ICAM1) Biomarker Activity (AID 2283067); settings: primary human keratinocytes with fibroblasts; actives raise or lower the signal
Outline: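 Cell-surface ICAM-1 was measured by ELISA 24 h after dosing primary human skin keratinocytes co-cultured with fibroblasts. Parallel SRB staining tracked overt cytotoxicity. Gain or loss of signal was fitted relative to DMSO.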

[9] = read-out: Interferon-gamma inducible Protein 10 (IP10), CXCL10 (gene 3627); assay: BSK_KF3CT_IP10: BioMAP Diversity Plus: KF3CT Assay for Interferon-gamma inducible Protein 10 (IP10) Biomarker Activity (AID 2283068); settings: primary human keratinocytes with fibroblasts; actives raise or lower the signal
Outline: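 Signal is secreted/surface IP-10 by ELISA in a human primary skin co-culture of keratinocytes and foreskin fibroblasts, taken 24 h post-dosing; DMSO served as negative control.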

[10] = BSK_KF3CT_SRB: Viability Assessment in the BioMAP Diversity Plus: KF3CT Assay (AID 2283069); settings: primary human keratinocytes with fibroblasts;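 note: read 24 h after compound addition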
Outline: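 SRB read-out at 560 nm (0.1% stain, TCA-fixed cells) gauges overt cytotoxicity in a human skin keratinocyte–fibroblast co-culture 24 h post-dosing. Signal change was fitted bidirectionally relative to DMSO control.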

[11] = read-out: Interleukin-1 alpha (IL1a), IL1A (gene 3552); assay: BSK_KF3CT_IL1a: BioMAP Diversity Plus: KF3CT Assay for Interleukin-1 alpha (IL1a) Biomarker Activity (AID 2283070); settings: primary human keratinocytes with fibroblasts; actives raise or lower the signal
Outline: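 Primary skin co-culture (keratinocytes, foreskin fibroblasts), 24 h exposure; ELISA for IL-1a; bidirectional curve fit vs DMSO.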

[12] = read-out: TIMP metallopeptidase inhibitor 2 (TIMP2), TIMP2 (gene 7077); assay: BSK_KF3CT_TIMP2: BioMAP Diversity Plus: KF3CT Assay for TIMP metallopeptidase inhibitor 2 (TIMP2) Biomarker Activity (AID 2283071); settings: primary human keratinocytes with fibroblasts; actives raise or lower the signal
Outline: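 TIMP-2 measured by ELISA at 24 h in human keratinocyte/fibroblast primary co-cultures exposed to chemicals. Both increases and decreases were fitted against DMSO. Parallel cultures were stained with SRB for total protein as an overt-cytotoxicity check.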

[13] = read-out: C-C motif chemokine 2 (Homo sapiens) (UniProt P13500); assay: BSK_KF3CT_MCP1: BioMAP Diversity Plus: KF3CT Assay for Monocyte Chemoattractant Protein 1 (MCP1/CCL2) Biomarker Activity (AID 2283073); settings: primary human keratinocytes with fibroblasts; actives raise or lower the signal
Outline: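 ELISA read-out of MCP-1, 24 h post-dose, in primary human skin keratinocytes co-cultured with fibroblasts. Parallel SRB staining monitors cytotoxicity; changes fitted both directions relative to DMSO.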

[14] = read-out: Matrix Metallopeptidase 9 (MMP9), MMP9 (gene 4318); assay: BSK_KF3CT_MMP9: BioMAP Diversity Plus: KF3CT Assay for Matrix Metallopeptidase 9 (MMP9) Biomarker Activity (AID 2283074); settings: primary human keratinocytes with fibroblasts; actives raise or lower the signal;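 for AC50: MMP9 protein level quantified by ELISA in the co-culture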
Outline: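 ELISA read-out of MMP-9 at 24 h post-dosing in a co-culture of human skin keratinocytes and foreskin fibroblasts. Gain or loss of signal was fitted in both directions against DMSO.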

[15] = read-out: urokinase plasminogen activator (uPA), PLAU (gene 5328); assay: BSK_KF3CT_uPA: BioMAP Diversity Plus: KF3CT Assay for urokinase plasminogen activator (uPA) Biomarker Activity (AID 2283075); settings: primary human keratinocytes with fibroblasts; actives raise or lower the signal
Outline: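 Skin co-culture (keratinocytes + foreskin fibroblasts), human primary; 24 h post-dose; uPA by ELISA; gain/loss fit vs DMSO baseline.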

CD40, CD40 (gene 958) = assay: BSK_LPS_CD40: BioMAP Diversity Plus: LPS Assay for CD40 Biomarker Activity (AID 2283076); settings: primary human HUVEC with PBMC; actives raise or lower the signal
Outline: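 In the LPS system of human endothelial cells with peripheral blood mononuclear cells, CD40 levels were read by ELISA 24 h post-treatment. Signal changes in either direction were fitted against the DMSO baseline, with parallel SRB protein staining.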

[16] = read-out: E-selectin (Homo sapiens) (UniProt P16581); assay: BSK_LPS_Eselectin: BioMAP Diversity Plus: LPS Assay for Eselectin Biomarker Activity (AID 2283077); settings: primary human HUVEC with PBMC; actives raise or lower the signal
Outline: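 E-selectin ELISA on LPS-stimulated endothelial cell/PBMC co-cultures, read 24 h post-treatment; gains and losses fitted against DMSO. Parallel SRB staining (0.1% SRB after 10% TCA fixation, 560 nm) flags overt cytotoxicity.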

[17] = BSK_LPS_SRB: Viability Assessment in the BioMAP Diversity Plus: LPS Assay (AID 2283079); settings: primary human HUVEC with PBMC;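 note: total protein by sulforhodamine B absorbance as a cytotoxicity measure; measured one day after compound addition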
Outline: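 SRB viability endpoint: cells fixed with 10% TCA, stained with 0.1% SRB, read at 560 nm, 24 h post-dose. HUVEC/PBMC co-culture; signal change in either direction scored relative to DMSO.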

[18] = read-out: Transforming growth factor beta 1 (TGFb1), TGFB1 (gene 7040); assay: BSK_KF3CT_TGFb1: BioMAP Diversity Plus: KF3CT Assay for Transforming growth factor beta 1 (TGFb1) Biomarker Activity (AID 2283072); settings: primary human keratinocytes with fibroblasts; actives raise or lower the signal
Outline: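 ELISA quantifies TGF-b1 at 24 h post-dose in a primary human skin co-culture of keratinocytes and fibroblasts, with gain or loss judged against DMSO. Parallel SRB total-protein staining flags overt cytotoxicity.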

[19] = read-out: Interleukin-8 (IL8), CXCL8 (gene 3576); assay: BSK_LPS_IL8: BioMAP Diversity Plus: LPS Assay for Interleukin-8 (IL8) Biomarker Activity (AID 2283078); settings: primary human HUVEC with PBMC; actives raise or lower the signal
Outline: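 ELISA read-out of IL-8 after 24 h chemical treatment of LPS-activated endothelial/PBMC human primary co-cultures. Changes either up or down relative to DMSO; overt cytotoxicity checked by sulforhodamine B staining in parallel wells.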

Measured: AC50

Chain of E-selectin (Homo sapiens) (P16581 whole entry, looked up): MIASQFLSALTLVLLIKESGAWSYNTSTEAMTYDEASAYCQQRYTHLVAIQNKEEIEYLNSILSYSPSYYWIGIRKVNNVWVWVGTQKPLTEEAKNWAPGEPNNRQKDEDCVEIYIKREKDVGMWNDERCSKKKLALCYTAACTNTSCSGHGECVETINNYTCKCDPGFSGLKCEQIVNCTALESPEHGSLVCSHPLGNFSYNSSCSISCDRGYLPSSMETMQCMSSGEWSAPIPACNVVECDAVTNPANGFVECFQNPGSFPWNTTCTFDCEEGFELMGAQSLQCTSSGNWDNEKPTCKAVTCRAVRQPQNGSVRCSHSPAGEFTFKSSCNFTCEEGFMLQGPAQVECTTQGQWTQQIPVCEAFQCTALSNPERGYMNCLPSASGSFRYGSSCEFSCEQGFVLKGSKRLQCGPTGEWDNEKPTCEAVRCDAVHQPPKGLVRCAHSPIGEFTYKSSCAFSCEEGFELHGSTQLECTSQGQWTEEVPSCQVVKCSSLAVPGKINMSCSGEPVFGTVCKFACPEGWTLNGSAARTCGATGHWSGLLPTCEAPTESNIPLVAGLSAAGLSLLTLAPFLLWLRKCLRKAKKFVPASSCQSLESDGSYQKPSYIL

N=C(N)C(F)(F)C(F)(F)C(F)(F)C(F)(F)C(F)(F)C(F)(F)C(F)(F)F
active: [1] 40.9 µM and 37.2 µM | [2] 54.4 µM | [4] 46 µM | [6] 30 µM and 18 µM | [7] 55.3 µM and 54.2 µM | CD40, CD40 (gene 958) 41.5 µM | [17] 55.1 µM
inactive: [2] | [3] | [4] | [5] | [8] | [9] | [10] | [11] | [12] | [13] | [14] | [15] | CD40, CD40 (gene 958) | [16] | [17]

O=C(O)C=C(C(F)(F)F)C(F)(F)F
inactive: [1] | [2] | [3] | [4] | [5] | [7] | [8] | [9] | [10] | [12] | [13] | [14] | [15] | CD40, CD40 (gene 958) | [16] | [17]
active: [3] 0.967 µM | [6] 13.1 µM and 22.2 µM | [7] 22.6 µM | [14] 8.2 µM | CD40, CD40 (gene 958) 19.6 µM

CCCCCCCCC(F)(F)C(F)(F)C(F)(F)C(F)(F)C(F)(F)C(F)(F)F
not listed: [9] | [18] | [19]
inactive: all other assays above

FC(F)(Br)C(F)(F)C(F)(F)C(F)(F)C(F)(F)C(F)(F)Br
not listed: [11] | [18] | [19]
inactive: all other assays above

Nc1ccc([N+](=O)[O-])cc1O
not listed: [9]
inactive: all other assays above

CCc1c(Br)c(Br)c(Br)c(Br)c1Br
not listed: [9] | [11] | [19]
inactive: all other assays above

C=CC(=O)OCC(F)(F)C(F)(F)C(F)(F)C(F)(F)C(F)(F)C(F)(F)C(F)(F)F
not listed: [9] | [18]
inactive: all other assays above

O=C(O)C(F)(F)C(F)(F)OC(F)(F)F
not listed: [9] | [11] | [18]
inactive: all other assays above

OCCCC(F)(F)C(F)(F)C(F)(F)F
not listed: [11] | [18]
inactive: all other assays above

FC(F)(F)C(F)(F)C(F)(F)C(F)(F)C(F)(F)C(F)(F)C(F)(F)C(F)(F)CCS
not listed: [9] | [11] | [18] | [19]
inactive: all other assays above

O=C(O)C(F)(F)C(F)(F)C(F)(F)C(F)(F)C(F)(F)C(F)(F)C(F)(F)C(F)(F)C(F)(F)C(F)(F)C(F)(F)C(F)(F)C(F)(F)F
not listed: [11] | [18] | [19]
inactive: all other assays above

O=C(Cl)C(F)(F)C(F)(F)C(F)(F)C(F)(F)C(F)(F)C(F)(F)C(F)(F)C(F)(F)F
inactive: [1] | [3] | [5] | [8] | [10] | [13] | [15] | CD40, CD40 (gene 958) | [16] | [17]
active: [2] 8.08 µM and 15.7 µM and 10.9 µM | [4] 21.7 µM and 44.1 µM and 30 µM | [6] 50.4 µM and 47.9 µM and 47 µM | [7] 47.5 µM and 48.5 µM and 54.6 µM | [12] 45.7 µM and 50.2 µM and 49.8 µM | [13] 54.5 µM and 53.2 µM | [14] 43.6 µM and 47.6 µM and 54.8 µM | CD40, CD40 (gene 958) 20.1 µM and 48.8 µM | [16] 50.4 µM | [17] 44.7 µM and 42.3 µM
